Shown are actives, neighbours in structure and some others; about 27% of the full set was active somewhere.
CYP2C9 activ: CYP2C9 (human) activation. AID 1024. hit rate 1.4% among 96,000. recombinant CYP2C9, luciferin-H conversion, luminescence; hits give high values; factor 1 = untreated enzyme, 0 = blocked. activation factor at 5 µM;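 active means activation factor of 2 or more for CYP2C9 at a 5 µM dose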
sEH act: soluble epoxide hydrolase (human) activation; activation, % at 2 µM; hit rate 0.04% among 91,000; P34913; purified human sEH enzymatic activity, activator screen; AID 717; in the data active means activation above about 37%
Target sequence (P34913 whole entry, looked up): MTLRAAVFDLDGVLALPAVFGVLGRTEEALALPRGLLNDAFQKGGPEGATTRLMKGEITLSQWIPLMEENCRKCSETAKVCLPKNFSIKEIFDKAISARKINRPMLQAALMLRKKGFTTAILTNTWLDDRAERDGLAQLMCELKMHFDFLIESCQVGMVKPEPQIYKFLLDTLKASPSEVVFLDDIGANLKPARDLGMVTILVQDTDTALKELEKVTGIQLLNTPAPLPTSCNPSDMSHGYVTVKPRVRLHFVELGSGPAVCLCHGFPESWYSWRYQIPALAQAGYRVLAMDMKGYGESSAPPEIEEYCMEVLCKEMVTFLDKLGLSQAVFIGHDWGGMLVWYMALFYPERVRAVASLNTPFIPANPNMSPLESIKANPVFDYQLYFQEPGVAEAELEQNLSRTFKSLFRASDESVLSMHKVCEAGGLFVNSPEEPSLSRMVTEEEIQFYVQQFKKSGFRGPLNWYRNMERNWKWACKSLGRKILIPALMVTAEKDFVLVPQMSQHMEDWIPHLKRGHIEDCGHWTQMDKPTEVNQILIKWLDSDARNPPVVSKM
CYP2C19 act: cytochrome P450 2C19 (human) activation. recombinant CYP2C19, luciferin-H EGE luminescence; hits give high values; 0 = fully inhibited enzyme, 1 = untreated enzyme. AID 1025. 96,000 tested, under 10 active. activation factor at 5 µM;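 active means activation factor of at least 2 at 5 µM in the primary screen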
CYP2C19 inhib: human CYP2C19 inhibition. P33261. CYP2C19 Supersomes, luciferin-H EGE luminescence, 30 min. inhibition, % at 5 µM. hit rate 21% among 96,000. AID 778;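 active means CYP2C19 inhibition above a set limit at 5 µM in the primary screen, cut at about 50% in these data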
CYP2C9 inhib: human CYP2C9 inhibition; P11712; CYP2C9 Supersomes, luciferin-H conversion, luminescence; inhibition, % at 5 µM; hit rate 20% among 96,000; AID 777;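 active means blocking of liver enzyme CYP2C9 beyond about 50% at 5 µM, limit read from the data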
sEH inh: blocks human soluble epoxide hydrolase activity | P34913 | recombinant human sEH enzymatic activity assay | inhibition, % at 2 µM | hit rate 0.34% among 91,000 | AID 707; in the data active means inhibition above about 80%
A number is an active result.

For CS(=O)(=O)N(CC(=O)Nc1ccc2c(c1)OCO2)c1ccccc1 the results were CYP2C9 activ inactive, CYP2C19 act inactive, CYP2C19 inhib inactive and CYP2C9 inhib inactive.
Screening Cc1ccc(N(C=NC#N)CC(=O)N2CCN(c3ccccc3)CC2)cc1 returned CYP2C9 activ inactive, sEH act inactive, CYP2C19 act inactive, CYP2C19 inhib inactive, CYP2C9 inhib inactive and sEH inh inactive.
For O=C(OCCCN1C(=O)c2ccccc2C1=O)c1ccco1 the results were CYP2C9 activ inactive, sEH act inactive, CYP2C19 act inactive, CYP2C19 inhib 54.4, CYP2C9 inhib 61.6 and sEH inh inactive.
Screening Cc1cccc(N(CC(=O)NC2CCCCC2)C(=O)CCC(=O)Nc2ccccn2)c1 returned CYP2C9 activ inactive, CYP2C19 act inactive, CYP2C19 inhib inactive and CYP2C9 inhib inactive.
`COc1ccc(CN(C)C2CCCCC2)cc1` gave CYP2C9 activ inactive, sEH act inactive, CYP2C19 act inactive, CYP2C19 inhib 64, CYP2C9 inhib inactive and sEH inh inactive.
CCCNC(=O)NC(=O)CN1C(=O)NC(C)(c2ccc(C)cc2)C1=O (stereo unspecified) was read as CYP2C9 activ inactive, sEH act inactive, CYP2C19 act inactive, CYP2C19 inhib inactive, CYP2C9 inhib inactive and sEH inh inactive.
For CCOC(=O)c1c2ccc(OCC(=O)N/N=C/c3ccc(C)cc3)cc2n2ccccc12 the results were CYP2C9 activ inactive, sEH act inactive, CYP2C19 act inactive, CYP2C19 inhib inactive, CYP2C9 inhib 65 and sEH inh inactive.
`O=C(COc1ccc(Cl)cc1)NC1CCSC1=O` (stereo unspecified) gave CYP2C9 activ inactive, sEH act inactive, CYP2C19 act inactive, CYP2C19 inhib 65, CYP2C9 inhib inactive and sEH inh inactive.
For Cc1cc(Cl)c(S(=O)(=O)Nc2ccccn2)cc1OCC(N)=O the results were CYP2C9 activ inactive, sEH act inactive, CYP2C19 act inactive, CYP2C19 inhib inactive, CYP2C9 inhib inactive and sEH inh inactive.
Screening O=C1[C@@H]2C(c3ccccc3Cl)=NO[C@@H]2C(=O)N1Cc1ccccc1 returned CYP2C9 activ inactive, sEH act inactive, CYP2C19 act inactive, CYP2C19 inhib 99, CYP2C9 inhib 73 and sEH inh inactive.
Cc1ccccc1-n1c(C)nnc1SCc1nc2ccccc2s1 was read as CYP2C9 activ inactive, CYP2C19 act inactive, CYP2C19 inhib 76 and CYP2C9 inhib inactive.
`Cc1onc(-c2c(F)cccc2Cl)c1C(=O)Nc1nc2c(s1)CCCC2` gave sEH act inactive and sEH inh inactive.
COc1cccc(N2C(=O)CC(N3CCc4ccccc43)C2=O)c1 (stereo unspecified) was read as CYP2C9 activ inactive, sEH act inactive, CYP2C19 act inactive, CYP2C19 inhib 83, CYP2C9 inhib inactive and sEH inh inactive.
`COc1ccccc1-c1cc2ccccc2[nH]1` gave sEH act inactive and sEH inh inactive.
`CCOC(=O)c1c(C)[nH]c(C)c1C(=O)COc1ccc(NC(=O)c2ccco2)cc1` gave CYP2C9 activ inactive, sEH act inactive, CYP2C19 act inactive, CYP2C19 inhib 88.0, CYP2C9 inhib 92.8 and sEH inh inactive.
`Cc1ccc(S(=O)(=O)NCc2ccncc2)cc1` gave CYP2C9 activ inactive, sEH act inactive, CYP2C19 act inactive, CYP2C19 inhib 97.3, CYP2C9 inhib inactive and sEH inh inactive.
`Cc1ccc(S(=O)(=O)N2CCN(S(=O)(=O)N3CCOCC3)CC2)cc1C` gave CYP2C9 activ inactive, sEH act inactive, CYP2C19 act inactive, CYP2C19 inhib 50, CYP2C9 inhib inactive and sEH inh inactive.
`O=C(c1ccc(N2CCOCC2)cc1)c1cccs1` gave CYP2C9 activ inactive, sEH act inactive, CYP2C19 act inactive, CYP2C19 inhib inactive, CYP2C9 inhib inactive and sEH inh inactive.
Screening CCC1(CC)C(=O)N(C)C(=O)NC1=Nc1ccc(OC)cc1 returned CYP2C9 activ inactive, sEH act inactive, CYP2C19 act inactive, CYP2C19 inhib inactive, CYP2C9 inhib inactive and sEH inh inactive.
For C#CCn1c(=NC(=O)c2ccc(Br)s2)sc2cccc(OC)c21 the results were CYP2C9 activ inactive, sEH act inactive, CYP2C19 act inactive, CYP2C19 inhib inactive, CYP2C9 inhib inactive and sEH inh inactive.
For O=C(Nc1nncs1)C1COc2ccccc2O1 (stereo unspecified) the results were CYP2C9 activ inactive, sEH act inactive, CYP2C19 act inactive, CYP2C19 inhib inactive, CYP2C9 inhib inactive and sEH inh inactive.
`Cc1ccc(C(CC(=O)NCc2ccco2)c2ccccc2)c(O)c1` (stereo unspecified) gave CYP2C9 activ inactive, sEH act inactive, CYP2C19 act inactive, CYP2C19 inhib 61, CYP2C9 inhib inactive and sEH inh inactive.
c1ccc(Cn2nnc3c(N4CCN(Cc5ccc6c(c5)OCO6)CC4)ncnc32)cc1 was read as CYP2C9 activ inactive, CYP2C19 act inactive, CYP2C19 inhib 84 and CYP2C9 inhib 85.
Screening CCCn1c(=O)c2ccccc2n2c(SCc3nc4ccccc4s3)nnc12 returned CYP2C9 activ inactive, sEH act inactive, CYP2C19 act inactive, CYP2C19 inhib 90, CYP2C9 inhib 72 and sEH inh inactive.
COc1cc(/C=C/c2cc(OC(C)=O)c3ccccc3n2)c(OC(C)=O)c([N+](=O)[O-])c1 was read as CYP2C9 activ inactive, sEH act inactive, CYP2C19 act inactive, CYP2C19 inhib 75, CYP2C9 inhib 79 and sEH inh inactive.
Screening Nc1ccccc1SCc1cn2cccnc2n1 returned CYP2C9 activ inactive, sEH act inactive, CYP2C19 act inactive, CYP2C19 inhib inactive, CYP2C9 inhib inactive and sEH inh inactive.
Cc1c(C(=O)NCCSCc2ccc(Cl)cc2Cl)cccc1[N+](=O)[O-] was read as CYP2C9 activ inactive, sEH act inactive, CYP2C19 act inactive, CYP2C19 inhib inactive, CYP2C9 inhib inactive and sEH inh inactive.
Screening Cc1ccc(C)c(CSc2nnc(-c3cccs3)n2Cc2ccco2)c1 returned CYP2C9 activ inactive, sEH act inactive, CYP2C19 act inactive, CYP2C19 inhib 51.7, CYP2C9 inhib inactive and sEH inh inactive.
CCCNS(=O)(=O)c1ccc(OCC(=O)NCCC2=CCCCC2)cc1 was read as CYP2C9 activ inactive, sEH act inactive, CYP2C19 act inactive, CYP2C19 inhib inactive, CYP2C9 inhib inactive and sEH inh inactive.
Screening CC(C)C1Nc2ccc(S(N)(=O)=O)cc2C2C=CCC21 (stereo unspecified) returned CYP2C9 activ inactive, sEH act inactive, CYP2C19 act inactive, CYP2C19 inhib 69.3, CYP2C9 inhib inactive and sEH inh inactive.
`COc1ccc(S(=O)(=O)NCCOc2ccccc2)cc1OC` gave CYP2C9 activ 2.9, sEH act inactive, CYP2C19 act inactive, CYP2C19 inhib 100.0, CYP2C9 inhib inactive and sEH inh inactive.
Cc1ccc(C)c(Cc2c(C)nc3c(C(=O)N4CCOCC4)cnn3c2C)c1 was read as CYP2C9 activ inactive, sEH act inactive, CYP2C19 act inactive, CYP2C19 inhib inactive, CYP2C9 inhib inactive and sEH inh inactive.

High-throughput results deposited in PubChem by several laboratories.
